{
  "source": "paper PMC11006913",
  "experiment_in_all_cases": "PBM; 200 nM protein, PBS",
  "details_in_all_cases": "dsDNA, one strand shown",
  "key": {"[1]": {"target": "PITX2 (Homo sapiens, UniProt Q99697 72-157)"}, "[2]": {"target": "CRX (Homo sapiens, UniProt O43186 26-111, R41L)", "sequence (O43186 26-111 R41L)": "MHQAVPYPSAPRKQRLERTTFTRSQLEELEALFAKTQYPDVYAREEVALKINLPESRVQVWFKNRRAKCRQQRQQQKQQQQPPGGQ"}, "[3]": {"target": "HOXD13 (Homo sapiens, UniProt P35453 263-343)", "sequence (P35453 263-343)": "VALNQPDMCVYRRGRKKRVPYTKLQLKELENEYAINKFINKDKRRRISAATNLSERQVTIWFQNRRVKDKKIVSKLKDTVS"}, "[4]": {"target": "PROP1 (Homo sapiens, UniProt O75360 56-141)", "sequence (O75360 56-141)": "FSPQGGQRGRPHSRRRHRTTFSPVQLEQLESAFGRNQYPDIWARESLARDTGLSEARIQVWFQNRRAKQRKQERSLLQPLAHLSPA"}, "[5]": {"target": "NKX3-2 (Homo sapiens, UniProt P78367 192-278, P234S)", "sequence (P78367 192-278 P234S)": "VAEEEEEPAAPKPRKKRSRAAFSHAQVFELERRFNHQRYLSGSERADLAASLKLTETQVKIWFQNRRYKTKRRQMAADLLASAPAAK"}, "[6]": {"target": "NKX3-2 (Homo sapiens, UniProt P78367 192-278)", "sequence (P78367 192-278)": "as the sequence (P78367 192-278 P234S) above, with S43P counted along it"}, "[7]": {"target": "PROP1 (Homo sapiens, UniProt O75360 56-141, R99H)", "sequence (O75360 56-141 R99H)": "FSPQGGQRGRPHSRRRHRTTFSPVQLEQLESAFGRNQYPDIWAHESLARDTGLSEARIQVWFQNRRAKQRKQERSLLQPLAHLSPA"}, "[8]": {"target": "PROP1 (Homo sapiens, UniProt O75360 56-141, F88S)", "sequence (O75360 56-141 F88S)": "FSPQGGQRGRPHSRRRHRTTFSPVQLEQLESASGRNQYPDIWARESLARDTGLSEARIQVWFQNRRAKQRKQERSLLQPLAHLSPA"}, "[9]": {"target": "SHOX (Homo sapiens, UniProt O15266 103-189, R173C)", "sequence (O15266 103-189 R173C)": "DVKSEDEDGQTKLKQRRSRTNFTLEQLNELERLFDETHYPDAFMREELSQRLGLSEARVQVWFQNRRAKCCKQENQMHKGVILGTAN"}, "[10]": {"target": "HESX1 (Homo sapiens, UniProt Q9UBX0 95-180, R109Q)", "sequence (Q9UBX0 95-180 R109Q)": "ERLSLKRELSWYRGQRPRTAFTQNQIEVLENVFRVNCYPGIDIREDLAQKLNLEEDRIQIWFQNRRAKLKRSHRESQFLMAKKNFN"}},
  "data": [
    {"sequence": "TGGCTTAA", "values": [
      {"measurement": "binding signal", "setting": "[1]", "value": "12.3 upbm affinity estimate (log intensity, higher = more binding, comparable within an allelic series)"},
      {"measurement": "binding signal", "setting": "[2]", "value": "11.5 upbm affinity estimate (log intensity, higher = more binding, comparable within an allelic series)"}
    ]},
    {"sequence": "ACACAATA", "values": [
      {"measurement": "binding signal", "setting": "[3]", "value": "10.6 upbm affinity estimate (log intensity, higher = more binding, comparable within an allelic series)"}
    ]},
    {"sequence": "GACGTTTA", "values": [
      {"measurement": "binding signal", "setting": "[3]", "value": "10.7 upbm affinity estimate (log intensity, higher = more binding, comparable within an allelic series)"}
    ]},
    {"sequence": "GGTTTATA", "values": [
      {"measurement": "binding signal", "setting": "[1]", "value": "10.5 upbm affinity estimate (log intensity, higher = more binding, comparable within an allelic series)"},
      {"measurement": "binding signal", "setting": "[4]", "value": "7.99 upbm affinity estimate (log intensity, higher = more binding, comparable within an allelic series)"}
    ]},
    {"sequence": "AAGCTAGG", "values": [
      {"measurement": "binding signal", "setting": "[1]", "value": "9.89 upbm affinity estimate (log intensity, higher = more binding, comparable within an allelic series)"},
      {"measurement": "binding signal", "setting": "[5]", "value": "10.4 upbm affinity estimate (log intensity, higher = more binding, comparable within an allelic series)"},
      {"measurement": "binding signal", "setting": "[6]", "value": "10.4 upbm affinity estimate (log intensity, higher = more binding, comparable within an allelic series)"}
    ]},
    {"sequence": "ACTTAATC", "values": [
      {"measurement": "binding signal", "setting": "[1]", "value": "12.3 upbm affinity estimate (log intensity, higher = more binding, comparable within an allelic series)"},
      {"measurement": "binding signal", "setting": "[2]", "value": "12.4 upbm affinity estimate (log intensity, higher = more binding, comparable within an allelic series)"}
    ]},
    {"sequence": "TATTTAGA", "values": [
      {"measurement": "binding signal", "setting": "[3]", "value": "10.6 upbm affinity estimate (log intensity, higher = more binding, comparable within an allelic series)"}
    ]},
    {"sequence": "CATCGACC", "values": [
      {"measurement": "binding signal", "setting": "[1]", "value": "8.07 upbm affinity estimate (log intensity, higher = more binding, comparable within an allelic series)"},
      {"measurement": "binding signal", "setting": "[5]", "value": "10.6 upbm affinity estimate (log intensity, higher = more binding, comparable within an allelic series)"},
      {"measurement": "binding signal", "setting": "[6]", "value": "10.6 upbm affinity estimate (log intensity, higher = more binding, comparable within an allelic series)"}
    ]},
    {"sequence": "TATATCAA", "values": [
      {"measurement": "binding signal", "setting": "[3]", "value": "10.8 upbm affinity estimate (log intensity, higher = more binding, comparable within an allelic series)"}
    ]},
    {"sequence": "TAACTAAA", "values": [
      {"measurement": "binding signal", "setting": "[3]", "value": "10.7 upbm affinity estimate (log intensity, higher = more binding, comparable within an allelic series)"}
    ]},
    {"sequence": "AAGTTGTA", "values": [
      {"measurement": "binding signal", "setting": "[3]", "value": "10.7 upbm affinity estimate (log intensity, higher = more binding, comparable within an allelic series)"}
    ]},
    {"sequence": "ACGGTGCC", "values": [
      {"measurement": "binding signal", "setting": "[1]", "value": "7.94 upbm affinity estimate (log intensity, higher = more binding, comparable within an allelic series)"},
      {"measurement": "binding signal", "setting": "[5]", "value": "10.5 upbm affinity estimate (log intensity, higher = more binding, comparable within an allelic series)"},
      {"measurement": "binding signal", "setting": "[6]", "value": "10.5 upbm affinity estimate (log intensity, higher = more binding, comparable within an allelic series)"}
    ]},
    {"sequence": "AGGAGGCC", "values": [
      {"measurement": "binding signal", "setting": "[1]", "value": "8.05 upbm affinity estimate (log intensity, higher = more binding, comparable within an allelic series)"},
      {"measurement": "binding signal", "setting": "[4]", "value": "6.87 upbm affinity estimate (log intensity, higher = more binding, comparable within an allelic series)"},
      {"measurement": "binding signal", "setting": "[7]", "value": "6.81 upbm affinity estimate (log intensity, higher = more binding, comparable within an allelic series)"},
      {"measurement": "binding signal", "setting": "[8]", "value": "6.57 upbm affinity estimate (log intensity, higher = more binding, comparable within an allelic series)"}
    ]},
    {"sequence": "CTAAGCCC", "values": [
      {"measurement": "binding signal", "setting": "[1]", "value": "12.3 upbm affinity estimate (log intensity, higher = more binding, comparable within an allelic series)"},
      {"measurement": "binding signal", "setting": "[2]", "value": "11.5 upbm affinity estimate (log intensity, higher = more binding, comparable within an allelic series)"}
    ]},
    {"sequence": "AGAGTTAA", "values": [
      {"measurement": "binding signal", "setting": "[3]", "value": "10.7 upbm affinity estimate (log intensity, higher = more binding, comparable within an allelic series)"}
    ]},
    {"sequence": "TATTGCGA", "values": [
      {"measurement": "binding signal", "setting": "[3]", "value": "10.6 upbm affinity estimate (log intensity, higher = more binding, comparable within an allelic series)"}
    ]},
    {"sequence": "ATAAATCC", "values": [
      {"measurement": "binding signal", "setting": "[1]", "value": "12.3 upbm affinity estimate (log intensity, higher = more binding, comparable within an allelic series)"}
    ]},
    {"sequence": "CGATTTAA", "values": [
      {"measurement": "binding signal", "setting": "[3]", "value": "10.9 upbm affinity estimate (log intensity, higher = more binding, comparable within an allelic series)"}
    ]},
    {"sequence": "GATAAGCC", "values": [
      {"measurement": "binding signal", "setting": "[1]", "value": "12.3 upbm affinity estimate (log intensity, higher = more binding, comparable within an allelic series)"},
      {"measurement": "binding signal", "setting": "[2]", "value": "12.4 upbm affinity estimate (log intensity, higher = more binding, comparable within an allelic series)"}
    ]},
    {"sequence": "AGACTATA", "values": [
      {"measurement": "binding signal", "setting": "[3]", "value": "10.7 upbm affinity estimate (log intensity, higher = more binding, comparable within an allelic series)"}
    ]},
    {"sequence": "ATCAATAC", "values": [
      {"measurement": "binding signal", "setting": "[3]", "value": "10.5 upbm affinity estimate (log intensity, higher = more binding, comparable within an allelic series)"}
    ]},
    {"sequence": "TAAGCTTA", "values": [
      {"measurement": "binding signal", "setting": "[1]", "value": "12.3 upbm affinity estimate (log intensity, higher = more binding, comparable within an allelic series)"}
    ]},
    {"sequence": "GCCGGATA", "values": [
      {"measurement": "binding signal", "setting": "[1]", "value": "9.58 upbm affinity estimate (log intensity, higher = more binding, comparable within an allelic series)"}
    ]},
    {"sequence": "GTTAAAGA", "values": [
      {"measurement": "binding signal", "setting": "[3]", "value": "10.8 upbm affinity estimate (log intensity, higher = more binding, comparable within an allelic series)"}
    ]},
    {"sequence": "AATTATGG", "values": [
      {"measurement": "binding signal", "setting": "[9]", "value": "9.26 upbm affinity estimate (log intensity, higher = more binding, comparable within an allelic series)"}
    ]},
    {"sequence": "GGTCTTTA", "values": [
      {"measurement": "binding signal", "setting": "[1]", "value": "9.73 upbm affinity estimate (log intensity, higher = more binding, comparable within an allelic series)"}
    ]},
    {"sequence": "TATATGCA", "values": [
      {"measurement": "binding signal", "setting": "[3]", "value": "10.8 upbm affinity estimate (log intensity, higher = more binding, comparable within an allelic series)"}
    ]},
    {"sequence": "ACACCAGC", "values": [
      {"measurement": "binding signal", "setting": "[1]", "value": "8.12 upbm affinity estimate (log intensity, higher = more binding, comparable within an allelic series)"}
    ]},
    {"sequence": "ATCATTCA", "values": [
      {"measurement": "binding signal", "setting": "[3]", "value": "10.6 upbm affinity estimate (log intensity, higher = more binding, comparable within an allelic series)"}
    ]},
    {"sequence": "GACAACGC", "values": [
      {"measurement": "binding signal", "setting": "[1]", "value": "7.92 upbm affinity estimate (log intensity, higher = more binding, comparable within an allelic series)"}
    ]},
    {"sequence": "CGGATTTA", "values": [
      {"measurement": "binding signal", "setting": "[1]", "value": "12.3 upbm affinity estimate (log intensity, higher = more binding, comparable within an allelic series)"},
      {"measurement": "binding signal", "setting": "[2]", "value": "12.3 upbm affinity estimate (log intensity, higher = more binding, comparable within an allelic series)"}
    ]},
    {"sequence": "AATGAGTA", "values": [
      {"measurement": "binding signal", "setting": "[3]", "value": "10.8 upbm affinity estimate (log intensity, higher = more binding, comparable within an allelic series)"}
    ]},
    {"sequence": "AATTAGGT", "values": [
      {"measurement": "binding signal", "setting": "[9]", "value": "9.2 upbm affinity estimate (log intensity, higher = more binding, comparable within an allelic series)"},
      {"measurement": "binding signal", "setting": "[4]", "value": "11 upbm affinity estimate (log intensity, higher = more binding, comparable within an allelic series)"},
      {"measurement": "binding signal", "setting": "[10]", "value": "8.66 upbm affinity estimate (log intensity, higher = more binding, comparable within an allelic series)"},
      {"measurement": "binding signal", "setting": "[7]", "value": "10.6 upbm affinity estimate (log intensity, higher = more binding, comparable within an allelic series)"},
      {"measurement": "binding signal", "setting": "[8]", "value": "7.74 upbm affinity estimate (log intensity, higher = more binding, comparable within an allelic series)"}
    ]},
    {"sequence": "AATAATGC", "values": [
      {"measurement": "binding signal", "setting": "[3]", "value": "10.8 upbm affinity estimate (log intensity, higher = more binding, comparable within an allelic series)"}
    ]},
    {"sequence": "ACGATATA", "values": [
      {"measurement": "binding signal", "setting": "[3]", "value": "10.9 upbm affinity estimate (log intensity, higher = more binding, comparable within an allelic series)"}
    ]}
  ]
}
